Assay results: the supplement of paper PMC6279402
Where a name gives a salt, the structure may show the parent alone. ± gives the standard deviation of the averaged measurements.

Test system: A549
Test: relative viability (normalised to negative control = 1, bortezomib = 0) (fraction); higher = less cytotoxic
Conditions: inflammatory serum-free RHB-A with cytokines + LPS, 5 d + 24 h CellTiter-Blue
[1] = compound 30 nM, GSK126 pretreatment: 5 uM GSK126
[2] = compound 30 nM, GSK126 pretreatment: none (vehicle)
[3] = compound 300 nM, GSK126 pretreatment: 5 uM GSK126
[4] = compound 300 nM, GSK126 pretreatment: none (vehicle)

Compound	relative viability [1]	relative viability [2]	relative viability [3]	relative viability [4]
CC/C(=C(\c1ccccc1)c1ccc(OCCN(C)C)cc1)c1ccccc1 [Tamoxifen citrate]	0.967 ± 0.075	0.863 ± 0.019	0.909 ± 0.13	0.972 ± 0.024
N#C/C(=C/c1ccc(O)c(O)c1)C(=O)NCc1ccccc1 [AG-490; Tyrphostin AG 490]	0.914 ± 0.15	0.861 ± 0.1	0.879 ± 0.15	0.873 ± 0.11
CNC(=O)c1c(F)cccc1Nc1nc(Nc2cc3c(cc2OC)CCN3C(=O)CN(C)C)nc2[nH]ccc12	0.762 ± 0.059	0.792 ± 0.067	0.295 ± 0.019	0.431 ± 0.015
O=P(O)(O)C(O)(Cn1ccnc1)P(=O)(O)O [Zoledronic acid; Zolendronic acid]	0.936 ± 0.023	0.924 ± 0.15	1.09 ± 0.12	1.08 ± 0.051
CO[C@H]1C[C@@H]2CC[C@@H](C)[C@@](O)(O2)C(=O)C(=O)N2CCCC[C@H]2C(=O)O[C@H]([C@H](C)C[C@@H]2CC[C@@H](OCCO)[C@H](OC)C2)CC(=O)[C@H](C)/C=C(\C)[C@@H](O)[C@@H](OC)C(=O)[C@H](C)C[C@H](C)/C=C/C=C/C=C/1C [Everolimus; Everolimus(RAD001)]	0.647 ± 0.072	0.615 ± 0.033	0.562 ± 0.068	0.582 ± 0.063
Clc1ccc(Nc2nnc(Cc3ccncc3)c3ccccc23)cc1 [Vatalanib]	0.822 ± 0.036	0.791 ± 0.044	0.84 ± 0.074	0.874 ± 0.05
C/C(=C\c1csc(C)n1)[C@@H]1C[C@@H]2O[C@]2(C)CCC[C@H](C)[C@H](O)[C@@H](C)C(=O)C(C)(C)[C@@H](O)CC(=O)N1 [Ixabepilone]	0.464 ± 0.084	0.269 ± 0.068	0.386 ± 0.016	0.288 ± 0.043
CN(C)Cc1cccc(N=C(c2ccccc2)c2c(O)[nH]c3cc(C(=O)N(C)C)ccc23)c1	0.839 ± 0.14	0.864 ± 0.16	0.954 ± 0.16	1.04 ± 0.16
Cc1c(NC(=O)OC[C@@H]2COCCN2)cn2ncnc(Nc3ccc4c(cnn4Cc4cccc(F)c4)c3)c12	0.806 ± 0.16	0.802 ± 0.081	0.56 ± 0.088	0.621 ± 0.052
CN(C)/N=N/c1[nH]cnc1C(N)=O [Dacarbazine]	0.931 ± 0.18	0.992 ± 0.11	1.05 ± 0.11	1.07 ± 0.031
Nc1nc(F)nc2c1ncn2[C@@H]1O[C@H](COP(=O)(O)O)[C@@H](O)[C@@H]1O [Fludarabine; Fludarabine phosphate]	0.858 ± 0.071	0.879 ± 0.098	0.891 ± 0.089	0.842 ± 0.055
CC[C@H](Nc1ncnc2nc[nH]c12)c1nc2cccc(F)c2c(=O)n1-c1ccccc1	0.899 ± 0.11	0.876 ± 0.1	0.878 ± 0.08	0.852 ± 0.035
Cn1c(Nc2ccc(C(F)(F)F)cc2)nc2cc(Oc3ccnc(-c4ncc(C(F)(F)F)[nH]4)c3)ccc21	0.826 ± 0.12	0.699 ± 0.17	0.427 ± 0.11	0.347 ± 0.037
CC(C)Cn1cnc2c(N)nc3ccccc3c21 [Imiquimod]	0.8017 ± 0.004	0.794 ± 0.058	0.863 ± 0.059	0.911 ± 0.019
Cc1ccc(-n2nc(C(C)(C)C)cc2NC(=O)Nc2ccc(OCCN3CCOCC3)c3ccccc23)cc1	1.13 ± 0.13	0.937 ± 0.18	1.32 ± 0.064	1.13 ± 0.23
CN(C)C1CCN(C(=O)c2ccc(NC(=O)Nc3ccc(-c4nc(N5CCOCC5)nc(N5CCOCC5)n4)cc3)cc2)CC1	0.329 ± 0.01	0.428 ± 0.011	0.0588 ± 0.0043	0.088 ± 0.0042
CCOc1ccn(-c2ccc(F)cc2)c(=O)c1C(=O)Nc1ccc(Oc2ccnc(N)c2Cl)c(F)c1	0.905 ± 0.21	0.914 ± 0.17	0.977 ± 0.21	1.08 ± 0.16
CNNCc1ccc(C(=O)NC(C)C)cc1 [Procarbazine hydrochloride; Procarbazine]	0.962 ± 0.15	0.915 ± 0.14	0.997 ± 0.12	0.967 ± 0.06
COc1cc2ncnc(Nc3ccc(F)c(Cl)c3)c2cc1OCCCN1CCOCC1 [Gefitinib(Iressa); Gefitinib]	0.922 ± 0.11	0.873 ± 0.084	0.488 ± 0.11	0.472 ± 0.045
COc1nc(N)nc2c1ncn2[C@@H]1O[C@H](CO)[C@@H](O)[C@@H]1O [Nelarabine]	0.838 ± 0.12	0.875 ± 0.13	0.96 ± 0.16	0.956 ± 0.14
Nc1ncn([C@H]2C[C@H](O)[C@@H](CO)O2)c(=O)n1 [5-Aza-2'-deoxycytidine; Decitabine]	0.841 ± 0.15	0.715 ± 0.17	0.86 ± 0.18	0.836 ± 0.13
Fc1cc(-c2cccc3ncc(-c4cnn(C5CCNCC5)c4)nc23)cc(F)c1CN1CCOCC1	0.927 ± 0.076	0.889 ± 0.13	1.11 ± 0.12	1.05 ± 0.15
O=C(NC[C@H](O)CO)c1ccncc1Nc1ccc(I)cc1F	0.247 ± 0.056	0.352 ± 0.0078	0.126 ± 0.019	0.159 ± 0.025
COc1cc(Nc2c(C#N)cnc3cc(OCCCN4CCN(C)CC4)c(OC)cc23)c(Cl)cc1Cl [Bosutinib(SKI-606)]	0.984 ± 0.052	0.991 ± 0.061	0.65 ± 0.061	0.7617 ± 0.007
